According to the supplement of paper PMC6555819:

Tested on: VDR:RXRa (NR concentration 270 nM, RXRa partner concentration 90 nM)
Assay: PBM binding z-score (relative to random genomic background probes); higher = stronger binding; sequences stand for … in GC…GCGATTGACAGCGTAGAATGAAGG
Experimental: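 Protein-binding microarray (Agilent 4x180K custom design, double-stranded 60-nt probes: 5' GC cap, 34-nt variable region, 24-nt constant primer region; full probe sequence given). Purified or IVT nuclear receptor:RXRα heterodimers (3:1 NR:RXRα, mostly 270:90 nM) or homodimers were incubated for 1 h in PBS with 2% milk and no ligand, then detected with Alexa488 antibodies. Fluorescence from o1-orientation probes (~5 replicates averaged) was converted to z-scores against 500 random hg19 background probes. Variable regions are seed direct-repeat (DR0–DR5) sites, all their single-nucleotide variants and half-site ablations.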

Row | Sequence | PBM binding z-score
1 | TAGCCTCGGTCATGCGGGCCAGTATAGTGTCGGC | -0.284
2 | CCGAGTAGGTGATGGGGCATTCAGGCAACGGTGA | -0.461
3 | CTACCACGGTGAACAAGGTCGTTGATTACTATTC | 3.47
4 | AATCGGAGGACAAAGGTCAGAGCTACGCCAGTGA | 3.23
5 | CCTAGCAGGCCAAACTGGGTCACTCAAGGCTTGA | 0.616
6 | CCTAGTTGGTCAAGGTCATACACGCTATAGGTAC | 4.33
7 | GGAACGAGGCCAAGTTGATAGCAGAGTTTGATGG | -0.548
8 | GCTAGTTGGTCATTAAAAGGTCACACACCGGTCG | 4.42
9 | GGAACGAGGGCAAAGTTAATAGCATCTGTCGACG | 1.17
10 | CGAACTAGGTCAAGGACACTGAATCTCCGCACGC | 1.57
11 | GGAACCAGGGCATTCGAGTTGATAGCATGGCGAT | 2.21
12 | CGTCCAGGGTCAGCAGGTCAGTGAAAGCGACGTG | 4.15
13 | ATACCAAGGTGATCGTGAGGGCGTTGATACTAAC | 1.42
14 | GCCATTAGTTGAAAGGGCAACCGAATGATTCTCG | 0.274
15 | TTGCCAAGGTGAGCTGAGGTCGTTGATCCAACTC | 3.93
16 | ATCCCTAGGTAACCAAGTTCAGTGAATGCCGAAC | 4.31
17 | TGTCAAGGTTCAAAGGTAACGTAAGTATCCACAC | 4.59
18 | ATCTCTAGGTAAGACTCAGTTCAATGAAGAACGC | 1.07
19 | CCTACTGGGCCACGAACGGTCATTGATTCAGTGA | -0.227
20 | ACTTACGGTTCAACGAGGTTATAGCACGCGTATA | 7.06

Row | Sequence | PBM binding z-score
21 | CGAACTAGGTCATCCAGGAGAGTGAATACATTGA | 2.35
22 | TCGAGTAGGTTACCAATGGGGCATTCATCTTTCT | 0.117
23 | CGAACTATGTCATCCAGGACAGTGAATACATTGA | 1.05
24 | CAAACTAGGTCACCGGAAGGTCAAAGCCCGCATG | 5.79
25 | ACTTACAGGTCAACGAGGTTATAGCACGCGTATA | 7.66
26 | GGAACGAGGGCATACGAGTTGATAGCATGGCGAT | 2.73
27 | CCTTACGGGTCACTGACAGGTAATAGCATTTGGA | 3.17
28 | TCTCGGAGGACTCGAAAGGTCAGAGCTCGACATC | 2.4
29 | AGAATGAGGTTATTAAGATAAGGGAATTGCGGTC | 1.3
30 | ATAGGTAGGTTACATCCGGGTCATTCAGGCTATG | 4.21
31 | CCTTACGGGTCACGAGGTAATAGCACGACGAGCG | 4.18
32 | AGAATAAGGTTACCAAAGATCAGGGAAACGCTTG | 0.872
33 | CCTACTGGGCCTTCAGGTCATTGATATCAACGTT | 1.45
34 | AATACAGGGTCACTAGGCCAAAGTAGGTACGAAT | 4.27
35 | GTACCAAGGTGAATAGGTCATTGATGAGTAGGCG | 2.24
36 | AGAATAAGGTTATTAAGATCAGGGAATTGCGGTC | 1.95
37 | TCGAGTAGGTTACCAATGGGACATTCAGCTTTCT | -0.0477
38 | CTCGAAAGGTCGGTTGAGGCGAGTATACGGATAA | 0.809
39 | ATCTCTAGGAAAAAGTTCAGTGAATCCCGAGGAT | 0.44
40 | TCTGCTAGGTCAACGATGGTCAGCTTATCTGCTA | 1.63
